Kd data for 17 compounds are collected here from PMC5540273 (PLoS ONE, 2017).

In general, Kd refers to the equilibrium constant for the complex coming apart.

The structures appear in SMILES notation.

Test [1] concerns RIPK1.
The subject of test [2] is ROCK2.
In test [3] the test system is RPS6KA4(Kin.Dom.1-N-terminal).
Test [4] has as its system T1, TIE2.
T1 construct: gene TEK

In test [5] the test system is T2, RSK1(Kin.Dom.2-C-terminal).
T2 construct: gene RPS6KA1

The subject of test [6] is TNIK.
The subject of test [7] is T3, RSK2(Kin.Dom.2-C-terminal).
T3 construct: gene RPS6KA3

In test [8] the test system is T4, RSK4(Kin.Dom.1-N-terminal).
T4 construct: gene RPS6KA6

For test [9], the system named is TNNI3K.
The test system of test [10] is SRPK1.
For test [11], the system named is TESK1.
In test [12] the test system is STK33.
The subject of test [13] is STK36.
Test [14] relates to TAOK1.
Test [15] has as its system TAOK3.
For test [16], the system named is TGFBR1.
The subject of test [17] is T5, TRKA.
T5 construct: gene NTRK1
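Further: kd values determined as follow-up on hits from a single-replicate KINOMEscan panel screen.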

In turn, `Nc1ncnc2occ(-c3ccc4c(c3)CCN4C(=O)Cc3cc(F)ccc3F)c12` [GSK2645446] yielded a Kd in test [1] of 0.41 µM.
Regarding `c1ccc(-c2ccnc3[nH]ccc23)cc1` [SB-693578], in test [2], the affinity, expressed as Kd, was 0.53 µM.
In [3], `O=C1NC(=O)C(c2ccc(Cl)cc2)=C1Nc1cccc(Cl)c1` [SB-317651] displayed a Kd greater than 10 µM.
On to `Cc1nccc(-c2c(-c3ccc(F)cc3)ncn2CCCN2CCOCC2)n1.Cl` [SB-282975], for which the Kd in [3] and in test [4] was greater than 10 µM each time.
`NS(=O)(=O)c1cccc(N/C=C2\C(=O)Nc3ccc(S(=O)(=O)Cc4c(Cl)cccc4Cl)cc32)c1` [GSK398099]: the Kd in test [5] was greater than 10 µM; in test [6], 0.33 µM.
On to `Cn1cnc2c(N)ncnc21` [SKF-97623], for which the Kd in test [5] was greater than 10 µM.
As for `COc1ccc(Nc2nccc(N3CCC(NC(=O)C(C)c4ccc(Cl)cc4)CC3)n2)cc1` (centres unmarked) [GSK1379812], the Kd in test [7] is greater than 10 µM.
Take `O=C(Nc1n[nH]c2nc(-c3cccs3)c(Br)cc12)C1CC1` [SB-735297]: the Kd is 3.8 µM in test [8] and greater than 10 µM in [9].
Regarding `Cn1cncc1C(=O)NC1CCN(c2ccnc(Nc3ccc(F)cc3)n2)C1` (centres unmarked) [GSK1379717], the Kd in test [10] and in test [11] was greater than 10 µM in each case.
In the case of `Cl.Cl.Cl.N#Cc1ccc(CCNc2nccc(-c3cccc(CN4CCNCC4)c3)n2)cc1` [GSK2137462], the Kd in test [12] worked out at 3.9 µM.
In test [13], `CS(=O)(=O)Cc1ccc(Nc2nccc(-c3c(-c4cccc(NC(=O)C5CCCCC5)c4)nn4ncccc34)n2)cc1` [GSK350559] displayed a Kd of 0.067 µM.
Take `CNCc1ccc2nc(NC(=O)c3ccc(C(C)(C)C)cc3)cn2c1`: the Kd in test [14] and in [15] was greater than 10 µM throughout.
Compound `COc1cccc(CNC(=O)NC2CCN(c3ccnc(Nc4ccc(F)cc4)n3)C2)c1` (centres unmarked) [GSK1379723] gave a Kd in [11] of 9.8 µM.
In the case of `COc1ccc2cc(-c3nc(-c4ccccc4C(C)C)[nH]c3-c3ccncc3)ccc2c1` [SB-660566], the values for the Kd in [16] and in test [4] were 0.77 µM and 0.16 µM, respectively.
Turning to `Nc1nccc(-c2c(-c3ccc(F)cc3)ncn2C2CCN(Cc3ccccc3)CC2)n1` [SB-219980], in test [6], binding was put at a Kd of 4.1 µM.
Turning to `O=C(Nc1n[nH]c2cc(-c3ccsc3)ccc12)C1CC1` [SB-732932], binding in [17] was characterised by a dissociation constant (Kd) of 3.1 µM.
`COC(=O)C(Cc1ccccc1)NC(=O)NC1CCN(c2ccnc(Nc3ccc(F)cc3)n2)C1` (centres unmarked) [GSK1379714] displayed a Kd in [17] of 1.5 µM.
